Source: ChEMBL document CHEMBL4513216, “Probing the Open Global Health Chemical Diversity Library for Multistage-Active Starting Points for Next-Generation Antimalarials” (ACS Infect Dis, 2020)
About 2,700 (4%) of roughly 68,000 compounds showed an effect of 50% or more. This is one part of a sample in which strong results are shown more often than they occur.

Tested on: Plasmodium berghei
Test: Screen against P. berghei liver stage (PbLuc), transformed with Luciferase, at 2uM
Type: functional, HepG2
Conditions: tested at 2 uM

Row | SMILES | INHIBITION [%]
1 | CCCS(=O)(=O)N1CCC2(CC1)CC(N1CCCC1)c1ccccc12 (stereo not given) | -21.74
2 | CCc1ncc2c(n1)CN(Cc1nnc(C)o1)CC2 | 59.18
3 | O=C(NC1CC1)[C@@H]1CCO[C@@H]2CCN(C3CCCC3)C[C@H]21 | -0.18
4 | Cn1ccnc1CN1CCN(CC(O)c2ccc(F)cc2)CC1 (stereo not given) | -10.66
5 | COc1ccc(CNc2nnc(CC(C)(C)C)o2)cc1C#N | 55.36
6 | Cc1nccn1C1CCCN(C(=O)c2ccc3nncn3c2)C1 (stereo not given) | 47.87
7 | O=c1[nH]c2cn(-c3cccc(F)c3)c(=O)n2n1Cc1ccc(Cl)cc1 | 5.87
8 | O=C([C@H]1COC[C@H]2CN(C3CCCC3)C[C@H]21)N1CCCO1 | 0.13
9 | Cc1cc(C)n(CCNCc2cc(-c3ccccc3)c[nH]c2=O)n1 | 24.26
10 | CCN(CCn1cccn1)Cc1nc(-c2ccc(F)cc2)oc1C | -11.66
11 | CNC(=O)C(NC(=O)c1nccn2ccnc12)c1ccc(F)c(F)c1 (stereo not given) | 29.53
12 | O=C(CC1COCCN1)N1CCCN(C2Cc3ccccc3C2)CC1 (stereo not given) | 46.02
13 | Cc1cnc(N2CC(C(=O)N3CCOCC3)C3(CCOCC3)C2)nc1 (stereo not given) | 65.04
14 | COC(=O)CC1CCCCN1CC(=O)Nc1cc(F)ccc1F (stereo not given) | 30.82
15 | CN(Cc1nnc(-c2ccco2)o1)C(C(N)=O)c1cccc(F)c1 (stereo not given) | 5.64
16 | Cc1ccc(CC(=O)N2CCCN(Cc3nccn3C)CC2)cn1 | 5.72
17 | O=C(NCC1CC1)[C@H]1C[C@@H]2CCN(CCc3ccccc3)C[C@H]2O1 | 25.4
18 | O=C1CCC2(CCC(NC3CCOC3)CC2)N1Cc1ccccc1 (stereo not given) | 35.34
19 | Cc1nn(C)c(C)c1NC(=O)Nc1cccnc1N1CCCC1 | 15.28
20 | CCN1CCN(c2ccc(CNC(=O)c3ccccc3F)cn2)CC1 | 20.41
21 | CC(=O)N1CCn2c(nnc2C2CCCCN2Cc2ccccc2Cl)C1 (stereo not given) | -46.48
22 | CCC(CO)N(Cc1ccccn1)C(=O)c1ccc(C)c(Cl)c1 (stereo not given) | 42.48
23 | Cn1cnnc1SC1CCc2ccccc2NC1=O (stereo not given) | 21.31
24 | CC(OCC1CC1)C(=O)N1CCCN(Cc2cnn(C)c2)CC1 (stereo not given) | 47.12
25 | Cc1c(C(=O)N2CCN(C)[C@@H]3CS(=O)(=O)C[C@@H]32)[nH]c2ccc(F)cc12 | 28.95

Row | SMILES | INHIBITION [%]
26 | CCSCc1ccnc(NC(=O)C2CCCO2)c1 (stereo not given) | 31.62
27 | O=C(NCCSc1ccccc1F)NCc1cccnc1 | 68.04
28 | Cc1cc(C)n(C2CCCN(C(=O)c3ccnc(N(C)C)c3)C2)n1 (stereo not given) | 3.17
29 | O=C(N1CCOCC1)N1CCc2[nH]nc(COc3cccc(Cl)c3)c2C1 | 5.04
30 | CC(C)NS(=O)(=O)c1cc(C(=O)O)cc(-c2ccc3c(c2)OCO3)c1 | -12.67
31 | Cc1cnn(CC2CCCN2CC(=O)Nc2nc(C)cs2)c1 (stereo not given) | -54.73
32 | Cc1ncc2c(n1)CN(CC(=O)Nc1c(C)nn(C)c1C)CC2 | 64.16
33 | COc1ccccc1CC(=O)NC1CCCc2cn[nH]c21 (stereo not given) | -1.29
34 | Cc1ccc(CN(C(=O)NCC2CCCO2)C2CC2)o1 (stereo not given) | 57.85
35 | Cn1cc(Cl)c(C(=O)N2CCCN(C3Cc4ccccc4C3)CC2)n1 | -18.65
36 | Cn1cccc1C(=O)OCCNC(=O)c1ccccc1 | -9.17
37 | CC(C)N1CCOCC2(CCCN(C(=O)c3cncn3C)C2)C1 (stereo not given) | 9.1
38 | Cc1cccnc1CN1CC[C@@](C)(O)[C@H](Oc2ccccc2)C1 | 37.4
39 | O=C(Nc1ccccc1)N1CC(C(=O)N2CCCC2)C2(CCOCC2)C1 (stereo not given) | 51.72
40 | CS(=O)(=O)NCC(=O)N[C@H]1CN(CC2CC2)C[C@@H]1c1ccccc1 | 48.93
41 | CCCN1CCC[C@]2(CCC(=O)N2Cc2ccncc2)[C@H]1CC | 32.59
42 | CC(C)CC(=O)N1CC[C@H]2N(C)CC[C@@]2(C(=O)Nc2ccccc2)CC1 | 11.87
43 | COC(=O)C1CCCCN1C(=O)c1ccc(N(C)C)cc1F (stereo not given) | 36.67
44 | O=C(c1ccc(-n2cnnc2)cc1)N1CCCC(n2ccnc2)C1 (stereo not given) | 56.02
45 | Cc1noc(C(C)C)c1C(=O)NCc1cccc(N(C)C)c1 | -57.97
46 | CCC[C@@H]1CN(Cc2cc3c(cc2OC)OCO3)C[C@H]1C(=O)O | -23.34
47 | CCN1C[C@H]2[C@@H](C1)N(c1ncc(F)cn1)CC[C@H]2OC | 12.29
48 | Cc1cc(CS(=O)(=O)NCC2CCCCC2)on1 | 10.22
49 | O=C(NC1CC1)c1cc(NC(=O)N2CCCC2)ccc1Cl | 31.51
50 | CCN1CC(C(=O)NC(C)(C)C(=O)OC)CC1=O (stereo not given) | -59.42

Row | SMILES | INHIBITION [%]
51 | Fc1cccc(-c2nnn3c2COC(CNc2ncccn2)C3)c1 (stereo not given) | 39.47
52 | O=C(NCC1CCCO1)c1cc(-c2ccncc2)c2cnccc2n1 (stereo not given) | 26.69
53 | COc1c(C)cnc(CN2CCCC2c2noc(C)n2)c1C (stereo not given) | 4.87
54 | c1cncc(O[C@H]2CC[C@H]3[C@H]2OCCN3C2CCCC2)c1 | -74.01
55 | COCC1CN(Cc2ccc(OC)cc2)Cc2nn(C)cc21 (stereo not given) | -62.13
56 | c1ccc(C[C@H]2CN(C3CCOCC3)CC[C@H]2OCC2CC2)cc1 | -22.32
57 | O=C(NC1CCC1)C1CCC2(CN(C(=O)c3ccco3)C2)O1 (stereo not given) | -160.99
58 | Cc1ccc(F)cc1NC(=O)CCn1cncn1 | 5.31
59 | Cc1nc2c(C)cccc2cc1C(=O)N1CCC2(CCNCC2)CC1 | -10.67
60 | Cc1c(Cl)c(CN2CCCC2Cn2cncn2)nc2ccccc12 (stereo not given) | -8.32
61 | CC(C)N(Cc1ccccn1)C(=O)CCOc1cccc(F)c1 | 5.43
62 | Fc1ccc2[nH]c(C3CCCN3Cc3c[nH]cn3)nc2c1 (stereo not given) | 19.59
63 | COc1ccc2c(c1)CCCC2CC(=O)O (stereo not given) | -36.72
64 | Cc1cccc(N2CCC3(CCN(C(=O)c4cccnc4)CC3)C2)n1 | 7.29
65 | Cc1ccc2nc(C(=O)N3C[C@@H](C(=O)O)[C@H](c4cccnc4)C3)cn2c1 | 1.52
66 | O=C1COC2(CCN(Cc3cccnc3)CC2)CN1 | 11.87
67 | Cc1nc2c(C)cccc2cc1C(=O)N1CCC2(CC1)NCCNC2=O | 71.07
68 | CCCNC(c1cccnc1)c1ccc(F)c(C)c1 (stereo not given) | 62.36
69 | O=C(NCc1cn2cccnc2n1)C1CC(=O)N(Cc2ccccn2)C1 (stereo not given) | 56.79
70 | O=C(C1CC1)N1CCCC1C1CCN(Cc2ccccc2)CC1 (stereo not given) | 53.86
71 | COCCN1C(=O)CCC12CCC(NCc1nccs1)CC2 (stereo not given) | 75.66
72 | Cc1nonc1CN(C)Cc1nc(-c2ccccc2Cl)oc1C | 51.96
73 | Cc1nc(Cn2c(=O)cnc3ccccc32)n(C)n1 | -48.07
74 | Cc1noc(C)c1CN1CC[C@H]2OCC[C@@H](C(=O)NCC3CC3)[C@@H]2C1 | 6.04
75 | CC(C)N1CCN(C(=O)Cc2csc(-c3ccco3)n2)CC1 | 28.18

Row | SMILES | INHIBITION [%]
76 | O=C(c1ccoc1)N1CC[C@H]2C[C@@H](c3ccncn3)O[C@@H]2C1 | 43.71
77 | O=C(O)c1ccn(COc2c(Cl)cccc2Cl)n1 | 10.62
78 | O=C(O)c1cc2c(nc1N1CCOCC1)CCN(C1CCOC1)CC2 (stereo not given) | -51
79 | CN(C)C[C@H]1C[C@@H]2CN(C(=O)c3ccno3)C[C@@H]2O1 | -30.38
80 | Cc1cccc(-c2nc(CN3CCCC3Cn3cc(C)cn3)no2)c1 (stereo not given) | 1.36
81 | N#Cc1ccc(C(=O)N2CCC(Oc3ccc(C#N)cn3)CC2)cc1 | 20.49
82 | CNC(=O)c1ccc(S(=O)(=O)NCCc2ccccn2)cc1 | 24.15
83 | CS(=O)(=O)c1cccc(C(=O)NCCCN2CCc3ccccc3C2)c1 | 5.59
84 | Cc1cc2nc(C(C)C)cc(N(C)CC3CCN(C(C)C)C3)n2n1 (stereo not given) | 5.93
85 | C=C(C)Cn1nc(C)c(CN2CCN(C3CCCCC3)C(=O)C2)c1C | -17.01
86 | COC(=O)c1cc(C2CC2)nc2c(Cl)cnn12 | 70.37
87 | CCc1nnc(CN(CC)C(=O)C2CC(=O)N(C(C)(C)C)C2)o1 (stereo not given) | 50.86
88 | CCOc1ccccc1OC1CCN(C(=O)c2csnn2)CC1 | 19.71
89 | O=C(CS(=O)(=O)Cc1ccccc1)NCc1ccccc1F | 50.59
90 | COc1nccc(N2CC[C@H](CO)[C@@H](O)C2)c1C#N | 5.38
91 | CS(=O)(=O)c1ccccc1N[C@@H]1c2ccccc2C[C@@H]1O | 54.29
92 | Cc1ncccc1NC(=O)[C@H]1C[C@@H]2CCN(Cc3ccsc3)C[C@H]2O1 | -30.39
93 | Cc1nc(CCNC(=O)NC2CCN(c3ncccn3)CC2)cs1 | -17.45
94 | Cc1ccc(CN2C[C@H]3CN(C(=O)c4ccno4)CCN3C2=O)cc1 | 2.66
95 | Cc1cc(C)c2c(OCC(=O)N(C)CC(=O)NC(C)C)nn(C)c2n1 | 44.95
96 | O=C(Cc1ccc2c(c1)OCC2)Nc1nc[nH]n1 | 8.14
97 | COCCN1CCCC1Cn1nc(C)cc1C (stereo not given) | 17.98
98 | CC(C)c1cc(NC2CCN(C(=O)N3CCCC3)CC2)ncn1 | 52.98
99 | c1ccc(COC[C@@H]2CCC[C@]23CN(Cc2nccs2)CCO3)nc1 | 17.24
100 | Cc1ccc(CN2CCC3(CCC3NS(=O)(=O)c3ccccc3)CC2)o1 (stereo not given) | 11.18
